In the OligoGym collection:

Target: SLC27A5
Assay: pooled miR-30 sensor sort-seq; sequence = guide strand
Conditions: shRNA

Going from TGTTGTAGTAAACGTCGCCCGA to TTGTCCAGTACAAACAGAGGGT, the sensor-assay potency score (higher = more potent) rises from -0.779 to -0.338.

Going from TAGTTGACTAAGCCCATGTTGC to TAGTCCATTGCCCATTGCCAGG, the sensor-assay potency score (higher = more potent) falls from -0.878 to -1.83.

Compared with TTGTAGTAAACGTCGCCCGATT, TTGACTAAGCCCATGTTGCCTT is higher in sensor-assay potency score (higher = more potent): -1.15 for the first, -0.405 for the second.

Going from TAAACCACATCATCAGCTGTGG to TTGCAAGAAGTCCACCTGCGAC, the sensor-assay potency score (higher = more potent) falls from -0.167 to -1.49.

First: TTCATCAGTTTGAACGTGCTGG
Second: TACAGGATCACTGTCACGCCAT
The sensor-assay potency score (higher = more potent) of the first is higher: 0.535 for the first, -0.0663 for the second.

First: TATGTGTCCGGTCCTCTGGTTG
Second: TATTCTGCCACTGCTACAGGGC
The sensor-assay potency score (higher = more potent) of the first is lower: -1.24 for the first, -0.565 for the second.

Target: SLC28A2
Assay: as above
Conditions: shRNA

Going from ATCTTCTTGAACAATCTGGCGT to TTCCAGGACATTCCTCTCCTTC, the sensor-assay potency score (higher = more potent) falls from -0.838 to -1.16.

Going from TTTGTTCTTGTATTGAGACAGT to TTGGACAAGTCACTCTTCCGGT, the sensor-assay potency score (higher = more potent) rises from -0.497 to -0.0512.
